Test results reported in PubChem BioAssay AID1851 (National Center for Advancing Translational Sciences (NCATS), 2009).
Hit rate of the full screen: of about 16,000 compounds, about 5,700 (36%) were called active. Another 24% or so got no clear call; they are omitted. The list shows a part of the results. Unmarked numbers belong to inactive results. The call rests on the fitted dose curve; in most records, active means well fitted curve in the direction sought with a large enough effect; inconclusive means small, poorly fitted or top-dose-only effect, or effect the other way; inactive means no such curve, though single readings can be large or run the other way.

Biological target: Cytochrome P450 1A2 (Homo sapiens) (UniProt P05177)
Assay: Cytochrome panel assay with activity outcomes
Details: recombinant CYP, pro-luciferin dealkylation, luminescence, p450-cyp1a2; series mostly up to 57.1 µM; activity, negative = inhibition: at the top concentration
On the % scale 0 is the no-effect control and ±100 the full control effect.

Chain of Cytochrome P450 1A2 (Homo sapiens) (P05177 whole entry, looked up): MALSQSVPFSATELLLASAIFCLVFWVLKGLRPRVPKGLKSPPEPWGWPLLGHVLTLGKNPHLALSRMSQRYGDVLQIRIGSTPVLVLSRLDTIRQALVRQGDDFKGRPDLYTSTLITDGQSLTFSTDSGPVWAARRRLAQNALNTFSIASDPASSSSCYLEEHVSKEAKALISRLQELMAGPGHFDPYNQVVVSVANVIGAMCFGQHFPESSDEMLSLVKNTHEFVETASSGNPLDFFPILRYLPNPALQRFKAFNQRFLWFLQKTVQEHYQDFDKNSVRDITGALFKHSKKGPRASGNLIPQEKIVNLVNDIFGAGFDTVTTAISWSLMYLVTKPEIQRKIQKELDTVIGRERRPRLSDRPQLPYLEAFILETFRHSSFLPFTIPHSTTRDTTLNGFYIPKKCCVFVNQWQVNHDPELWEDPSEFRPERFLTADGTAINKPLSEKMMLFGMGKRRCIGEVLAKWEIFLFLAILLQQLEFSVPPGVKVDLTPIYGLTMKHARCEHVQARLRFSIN

Compound | AC50 | activity, negative = inhibition
CCn1c(CCCc2nc3c([nH]2)c(=O)n(C)c(=O)n3C)nc2c1c(=O)n(C)c(=O)n2C |  | -16.7% [at 2.29 µM]
N#Cc1ccc(CN2CCCC3(CCN(S(=O)(=O)c4ccccc4)CC3)C2)cc1 |  | -13.6%
CC(C)Nc1cc(C(F)(F)F)nc(-c2ccccn2)n1 | 1.58 µM (active) | 
Cn1c(SCC(=O)N2CCN(S(=O)(=O)c3ccccc3)CC2)nc2ccccc21 |  | -17.9%
Cc1ccc(S(=O)(=O)N[C@H]2COC(=O)C/C=C\[C@@H](C)[C@H](NS(=O)(=O)c3ccc(C)cc3)COC(=O)C/C=C\[C@H]2C)cc1 |  | -0.94% [at 11.4 µM]
CCCC1CCC(c2ccc(C(N)=O)cc2)CC1 (stereo not drawn) |  | 8.51%
COCC(=O)N1CCC2(CCCN(C(=O)Nc3cccc(C#N)c3)C2)CC1 |  | 0.755%
CC(C)CC(=O)Nc1ccccc1-c1nnn(CC(=O)N2CCc3ccccc3C2)n1 |  | -27%
COc1ccc(CCNC(=O)C2CCN(S(=O)(=O)c3cccc4nsnc34)CC2)cc1OC |  | -0.953%
Cc1noc(C)c1-c1ccc2ncnc(NCCN3CCOCC3)c2c1 | 15.8 µM (active) | 
CCC(=O)NC(NC(=O)CC)C(Cl)Cl |  | -1.98%
COc1ccccc1-c1cncnc1NCc1ccccc1 | 12.6 µM (active) | 
c1ccc(Oc2cc(-c3ccccc3)ncn2)cc1 | 2.82 µM (active) | 
O=C(c1ccncc1)N1CCC2(CC1)CN(c1cccc(-c3ccccc3)c1)C2 | 15.8 µM (active) | 
Cn1c(SCC(=O)NC2CC2)nnc1-c1cccc(NC(=O)c2ccccc2F)c1 |  | 17.5%
CCC1C(=O)N=C(SCC(=O)Nc2ccc(C(=O)OC)cc2)NC1=O (stereo not drawn) | 15.8 µM (active) | 
O=[N+]([O-])c1ccc(N2CCCCC2)c(Cl)c1N1CCCCC1 | 2 µM (active) | 
O=C(O)CCNc1ncnc2nc[nH]c12 |  | -6.59% [at 11.4 µM]
O=C(Nc1nccs1)C1Cc2ccccc2CN1S(=O)(=O)c1ccc(F)cc1 (stereo not drawn) | 2.24 µM (active) | 
CCS(=O)(=O)N1CCC(C(=O)NCc2cccnc2)CC1 |  | -1.47%
CC1=NNC(=O)C1CCC(=O)N/N=C\c1ccccc1[N+](=O)[O-] (stereo not drawn) | inactive | 
O=c1ccc(Oc2nc(N3CCOCC3)nc(N3CCOCC3)n2)n[nH]1 |  | 6.81%
COc1ccc(-c2csc(NC(=O)CCn3cnc4ccccc4c3=O)n2)cc1OC |  | 1.57%
CCN(CC)c1nc(Nc2ccccc2)nc(Oc2ccc(C(=O)OC)cc2)n1 | 12.6 µM (active) | 
CCO/C(C)=N/n1c2nc3ccccc3nc2c2c(=O)n(CC(C)C)c(C)nc21 |  | -20.5%

Compound | AC50 | activity, negative = inhibition
COC(=O)CCCC(=O)O |  | -7.34% [at 2.29 µM]
CCOc1cc(C#N)c(NC(=O)c2cccnc2)cc1OCC | 20 µM (active) | 
CCn1c(SCC(=O)N2CCN(S(=O)(=O)c3ccccc3)CC2)nnc1-c1cccs1 |  | -26.8%
O=c1[nH]c(=S)c2[nH]c(=O)n(-c3ccccc3)c2[nH]1 |  | -1.84% [at 11.4 µM]
Cc1noc(C)c1-c1cc(NC2CC2)ncn1 | 0.316 µM (active) | 
CCOC(=O)c1c(NC(=S)Nc2ccccc2)sc2c1CCN(CCc1ccccc1)C2 | 15.8 µM (active) | 
COc1ccc(NC(=O)OC(C)C)cc1 | 11.2 µM (active) | 
N#Cc1cccc(-c2cncnc2NCc2ccccc2)c1 | 5.01 µM (active) | 
O=C(NCCN1CCN(Cc2ccccc2)CC1)C1c2ccccc2C(=O)N2CCc3ccccc3C12 (stereo not drawn) |  | -14%
FC(F)(F)c1nc2ccccc2nc1N/N=C\c1ccccc1 | 0.562 µM (active) | 
Fc1ccc(Nc2ccnc(-c3ccoc3)n2)cc1 | 1 µM (active) | 
CCCCNC(=O)C1CC(=O)N(CCC(C)C)C1 (stereo not drawn) |  | -12.7%
Cn1cccc1C(=O)N1CCC2(CCN(C(=O)Nc3ccccc3)CC2)CC1 |  | -14.1%
CCCCOC(=O)CCc1c(C)[nH]c(=O)c(C#N)c1C |  | -29.7%
c1cncc(CNc2ccnc(-c3ccc4c(c3)OCO4)n2)c1 | 0.126 µM (active) | 
COc1cccc(Nc2ncc3nc(C)c(=O)n(-c4ccccc4)c3n2)c1 | 5.01 µM (active) | 
Cc1ccc[n+](CC(=O)c2cc3ccccc3oc2=O)c1 |  | 6.85%
CNc1ncnc2ccc(-c3cccc(NS(C)(=O)=O)c3)cc12 | 0.316 µM (active) | 
O[C@H](C[C@@H]1CCCCN1)c1ccc2c(c1)oc1ccccc12 |  | -10.4% [at 2.29 µM]
Cc1ccc2nc(SCC(=O)c3ccc4c(c3)OCO4)[nH]c2c1 | 1 µM (active) | 
c1ccc(CSc2ncnc3c2sc2nc(N4CCOCC4)c4c(c23)CCCC4)cc1 |  | -8.51%
Cc1ccc(NC(=O)C2(NC(=O)c3cccc(N4C(=O)CSC4c4ccccc4)c3)CCCCC2)cc1 (stereo not drawn) |  | -7.8%
CC(=O)NCCNc1nc(-c2ccc(C(=O)N(C)C)cc2)nc2ccccc12 |  | -16.8%
CCc1n[nH]c(=S)n1/N=C/c1ccc2c(c1)OCO2 | 2.24 µM (active) | 
Cc1cc(C)c(Cn2cnc(-c3ccc([N+](=O)[O-])cc3)c2)c(C)c1 | 15.8 µM (active) | 

Compound | AC50 | activity, negative = inhibition
COc1ccc(CNc2ncncc2-c2ccccc2C)c(OC)c1 | 10 µM (active) | 
CCn1c(SCC(=O)Nc2ccc3c(c2)OCCO3)nc2c(c1=O)SC(C)C2 (stereo not drawn) | 12.6 µM (active) | 
C=CCNC(=S)N/N=C/c1ccc(-c2cc(Cl)ccc2Cl)o1 | 0.112 µM (active) | 
CCc1cc2c(c(CC)n1)CCC(=O)N2Cc1ccc(-c2ccccc2-c2nn[nH]n2)cc1 |  | -18.6%
O=c1[nH]n(-c2cccc(Cl)c2)c2ncccc12 | 5.01 µM (active) | 
COc1ccc(/C=C(/C#N)C(=O)NC2CCCCC2)cc1Br |  | -9.87%
N#Cc1cccc(-c2nccc(-n3ccnc3)n2)c1 | 0.2 µM (active) | 
Cc1ccc(-n2ncc3c2ncn2nc(-c4ccco4)nc32)c(C)c1 |  | -23.9%
COCc1nnc(NC(=O)CSc2ccc(C)cc2)s1 | 12.6 µM (active) | 
COc1cc(/C=C(\C#N)C(N)=O)cc(CSc2nc3ccccc3s2)c1O | 1.26 µM (active) | 
CCSc1nnc(-c2ccc(Cl)cc2)c2ccccc12 | 7.08 µM (active) | 
CN(C)c1nc(-c2cccnc2)nc2ccccc12 | 0.126 µM (active) | 
COc1ccc(Nc2ncc3nc(-c4cccs4)c(=O)n(Cc4cccc(OC)c4)c3n2)cc1 |  | -8.5%
O=C(Nc1ccccc1)N1CCCC(c2nc(-c3ccc(F)cc3)no2)C1 (stereo not drawn) | 25.1 µM (active) | 
NC[C@H]1O[C@H](n2cnc3c(N)ncnc32)C[C@@H]1O |  | -9.51% [at 11.4 µM]
Cc1ccc(NC(=O)NNS(=O)(=O)c2ccc(Br)cc2)cc1 |  | -8.48%
OC(COCC1COc2ccccc2O1)CN1CCN(c2ccccc2F)CC1 (stereo not drawn) |  | -22.8%
O=c1c2ccccc2c(-c2ccccc2)nn1-c1ccc(Cl)c(Cl)c1 | 0.126 µM (active) | 
C=CCOc1cccc(/C=N/NC(=O)C(=O)NCc2ccco2)c1 |  | -7.74%
CNC(=S)NNC(=O)c1sccc1OCc1ccc(C)cc1 | 5.01 µM (active) | 
Nc1nc(N)c2[nH]c(CNc3ccc(C(=O)O)cc3)nc2n1 |  | -9.57% [at 11.4 µM]
COC(=O)[C@@]1(Cc2ccc(OC)cc2)[C@H]2c3cc(C(=O)N4CCCC4)n(CCn4cc([N+](=O)[O-])nc4C)c3C[C@H]2CN1C(=O)c1ccccc1 |  | 2.38%
COc1ccc(NC(=O)CSc2ccc3c4c(cccc24)C(=O)c2ccccc2-3)cc1 | 1.58 µM (active) | 
O=C(NC(=S)Nc1cccc(Cl)c1N1CCCCC1)c1cccs1 | 10 µM (active) | 
O=C(Nc1nnc(SCc2c(Cl)cccc2Cl)s1)C1CCCO1 (stereo not drawn) | 17.8 µM (active) | 

Compound | AC50 | activity, negative = inhibition
CN1CCN(c2ncc3nc(-c4ccc(Cl)cc4)c(=O)n(Cc4cccs4)c3n2)CC1 | 10 µM (active) | 
Cn1cnc2c(NC3CCCC3)ncnc21 | 12.6 µM (active) | 
O=C(C1CCN(S(=O)(=O)c2cccc3nsnc23)CC1)N1CCN(c2ccccc2F)CC1 |  | -7.12%
CCOC(=O)c1ccc2nc(C)c(CCC(C)=O)c(Cl)c2c1 | 8.91 µM (active) | 
COc1ncc2nc(-c3ccc(Cl)cc3)c(=O)n(-c3ccccc3)c2n1 | 1.58 µM (active) | 
C[N+]1(CCOc2ccc([N+](=O)[O-])cc2)CCOCC1 |  | -1.1%
CCOC(=O)Nc1ccc(S(=O)(=O)NCc2ccccc2)cc1 |  | -14%
Cc1cc(Cc2cc(C)cc(C(C)(C)C)c2O)c(O)c(Cc2cc(C)cc(C(C)(C)C)c2O)c1 |  | -15.6% [at 2.29 µM]
O=C(CSCc1c(F)cccc1Cl)NCC1CCCO1 (stereo not drawn) | 15.8 µM (active) | 
CC(C)NC(=O)N1CCCC2(CCN(C(=O)c3ccncc3)CC2)C1 |  | -0.498%
O=C(CCCc1ccccn1)c1ccccc1 | 5.01 µM (active) | 
Cc1ccccc1S(=O)(=O)Oc1ccccc1C(=O)Oc1ccccc1 | 3.55 µM (active) | 
O=C(NCCCN1CCN(Cc2ccccc2)CC1)C1CCN(S(=O)(=O)N2CCCC2)CC1 |  | -6.36%
COc1cc(/C=N/NC(=O)c2cccc([N+](=O)[O-])c2)ccc1OCc1ccc(C)cc1 |  | -24.6%
Cc1snc(SCC(=O)N/N=C(\N)COc2cccc(C(F)(F)F)c2)c1C#N | 12.6 µM (active) | 
S=C(Nc1ccc2cn[nH]c2c1)Nc1ccc2cn[nH]c2c1 | 0.126 µM (active) | 
c1ccc(-n2ncc3c2ncn2cnnc32)cc1 | 6.31 µM (active) | 
Cc1ccc2c(C)nc(Nc3nc(CSc4nc5ccccc5[nH]4)cc(=O)[nH]3)nc2c1 | 11.2 µM (active) | 
Cc1cc2cccc(C)c2nc1SCC(=O)N(C)c1nc(-c2ccccc2)cs1 |  | -13.1%
COCCn1c(=O)c(-c2cn(C)c3ccccc23)nc2cnc(OCc3ccccc3)nc21 | 5.01 µM (active) | 
COc1ccc(COC(=O)N/N=C2/C[C@@H](O)[C@@H](O)[C@@H]3[C@@H]4C(=O)N(c5cccc(Oc6ccccc6)c5)C(=O)[C@H]4CC[C@H]23)cc1 |  | 3.29% [at 11.4 µM]
O=C(O)/C(=C\c1ccccc1)Cc1ccccc1 |  | -18.4% [at 11.4 µM]
COc1ccc(/C=N/n2c(C)nnc2C)c(OC)c1 | 14.1 µM (active) | 
